# PLK1 PBD inh – blocks phosphopeptide binding to human PLK1 polo-box domain; P53350; Plk1 PBD binding of FITC phosphopeptide, fluorescence polarization; Potency, µM, inactives show max response, negative = inhibition, actives largely listed as inhibitors; hit rate 2.8% among 360,000; AID 720504; further: series mostly up to about 57 µM; nearly all actives have a fitted effect of over 65% in size
# VDR inh – blocks the human vitamin D receptor; P11473; VDR-SRC2-3 peptide fluorescence polarization, 2 h; Potency, µM, for inactives: max response, negative = inhibition, usual class: inhibitors; hit rate 0.93% among 400,000
# Target sequence (P11473 whole entry, looked up): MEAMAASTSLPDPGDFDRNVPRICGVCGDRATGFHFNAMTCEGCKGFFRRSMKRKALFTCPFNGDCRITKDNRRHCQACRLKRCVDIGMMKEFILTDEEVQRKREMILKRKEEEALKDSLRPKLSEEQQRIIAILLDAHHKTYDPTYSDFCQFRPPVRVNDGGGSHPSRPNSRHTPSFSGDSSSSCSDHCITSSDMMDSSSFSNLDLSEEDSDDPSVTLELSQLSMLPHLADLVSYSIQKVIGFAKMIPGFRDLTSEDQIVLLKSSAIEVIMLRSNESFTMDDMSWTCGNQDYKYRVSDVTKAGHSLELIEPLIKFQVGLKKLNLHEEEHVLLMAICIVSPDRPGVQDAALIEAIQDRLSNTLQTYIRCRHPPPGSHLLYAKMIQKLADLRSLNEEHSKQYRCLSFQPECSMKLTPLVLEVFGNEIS
#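 Two reagent solutions held at 4 deg C in the dark were dispensed, compounds pinned at 23 nl, and the mixture incubated 2 h at room temperature. Read-out: fluorescence polarization of VDR–SRC2-3 peptide binding.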
# DT40 TDP1 CPT – growth inhibition of DT40 Tdp1-/-;hTDP1 cells with camptothecin (screen for TDP1 inhibitors); hit rate 12% among 420,000; AID 686979; chicken DT40 Tdp1-/-;hTDP1 cells + 20 nM CPT, ATP luminescence, 48 h; Potency, µM (series often up to 46.2 µM), for the others: top-dose activity change, negative = growth inhibition, usual class: inhibitors; further: nearly all actives have a fitted effect of over 55% in size
#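 Cell growth measured by CellTiter-Glo luminescence after a minimum 48 h, 37 C compound exposure with 20 nM CPT in Tdp1-knockout DT40 cells stably expressing hTDP1, seeded 400/well; qHTS titration format.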
# DT40 TDP1 no CPT – qHTS for Inhibitors of human tyrosyl-DNA phosphodiesterase 1 (TDP1): qHTS in cells in absence of CPT. DT40 Tdp1-/- hTDP1 cells, no CPT, ATP luminescence, 48 h. Potency, µM (doses to about 46.2 µM), inactives show top-dose activity change, negative = growth inhibition, most hits filed as inhibitors. hit rate 15% among 420,000. AID 686978, 2013; further: nearly all actives have a fitted effect of over 55% in size
#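 Chicken DT40 Tdp1-/- cells complemented with human TDP1, screened without camptothecin (DMSO vehicle only), 400 cells/well. Compounds pin-transferred, cells incubated at 37 °C for at least 48 hr. Growth read as ATP-dependent luminescence (CellTiter-Glo, 30 min at RT).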
# KAT2A inh – inhibitors of human GCN5L2 histone acetyltransferase. Potency, µM (titrated, usually from 58.9 µM), for the others: at the highest dose activity change, negative = inhibition, hits mostly inhibitors. hit rate 0.21% among 390,000. GCN5L2 HAT assay, ThioGlo1 CoA-SH fluorescence. Q92830
#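 Free CoA generated was detected with ThioGlo1 (50uM) fluorescence at Ex340nm/Em540nm, read immediately and after 20 min at room temperature. Enzyme, 20 nM in HEPES pH 7.5 buffer, saw compounds 15 min before adding 75uM H3(1-25) peptide and 70uM acetyl-CoA.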
# TDP1 block – TDP1 (human) enzyme inhibition | AID 485290 | Potency, µM (titrated, usually from 130 µM), inactives show top-dose activity change, negative = inhibition, hits mostly inhibitors | Q9NUW8 | hit rate 0.28% among 350,000 | recombinant TDP1, AlphaScreen DNA substrate cleavage; further: nearly all actives have a fitted effect of over 40% in size
#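 Enzyme-compound mixtures sat 15 min at room temperature, followed by a 5 min reaction with 15 nM final substrate and 10 min with AlphaScreen beads. Recombinant human Tdp1 was used at 1 nM final.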
# The depositor's hits bear a star; ? = inconclusive; . = no result shown; [ ] = remark or other dose. This is a sample that favours compounds with a hit; in the whole collection about 18% have one here. The call rests on the fitted dose curve; in most records, active means well fitted curve in the direction sought with a large enough effect; inconclusive means small, poorly fitted or top-dose-only effect, or another doubt; inactive means no such curve, though single readings can be large; an effect the other way counts as inactive or inconclusive. On the % scale 0 is the no-effect control and ±100 the full control effect; potency means the concentration at half of the fitted maximal effect.
SMILES,PLK1 PBD inh,VDR inh,DT40 TDP1 CPT,DT40 TDP1 no CPT,KAT2A inh,TDP1 block
O=C(c1cc(COc2ccc(F)c(F)c2)on1)N1CCN(C/C=C/c2ccccc2)CC1,-8%,-4%,?,26µM*,-18%,.
CCCCC1=CC2=C(c3ccco3)C(=O)C(C)(OC(=O)c3ccc(OC)cc3)C(=O)C2=CN1CCCCO (stereo unspecified),-17%,-13%,?,?,-15%,-1%[12.3 µM]
C[C@@H](Nc1nc(Cl)nc2nc[nH]c12)c1ccccc1,.,?,20µM*,16µM*,.,1%
Cc1ccccc1Cn1nnc2c(=O)[nH]c(C3CCCN(C(=O)c4ccc(C(C)(C)C)cc4)C3)nc21 (stereo unspecified),.,7%,?,26µM*,-14%,9%
CCCCCCCCN1C(=O)[C@H](CC(=O)N2CCN(C(=O)OCC)CC2)C[C@@]2(C(=O)OC)CCCCC=C12,-2%,.,?,21µM*,.,.
COCCN(CC(=O)Nc1cc(Cl)ccc1-n1cncn1)Cc1nc2ccccc2c(=O)[nH]1,0%,12%,-20%,-1%,1%,1%
CC(C)(C)/C(O)=C/c1nc2cc(Cl)ccc2oc1=O,-3%,-19%,?,?,0%,8%
Cc1ccc(N/N=C(\Cc2nc3ccccc3[nH]2)c2ccccc2)cc1,?,?,0.82µM*,0.65µM*,-2%,8%
COc1ccc(Cl)cc1NC(=O)C1CCCN(S(C)(=O)=O)C1 (stereo unspecified),-1%,-20%,-8%,11%,3%,0%
O=C(c1noc2c1CCCCC2)N1CCN(c2cccc(Cl)c2)CC1,.,16%,?,?,-2%,-4%
CCCCCCCCN1C(=O)[C@H](CC(=O)N2CCN(C(=O)C3CC3)CC2)C[C@@]2(C(=O)OC)CCCCC=C12,3%,.,?,16µM*,.,.
NC(=O)N/N=C/c1c(Sc2nnnn2-c2ccccc2)nc2ccccn2c1=O,-5%,-10%,2.9µM*,2.6µM*,?,2%
Cc1ccc(-c2cc(-c3ccccc3)c(C#N)c(N)n2)o1,21µM*,?,23µM*,15µM*,?,1%
Oc1ccc(C=NNC(=S)Nc2cccnc2)nc1,1%,-15%,16µM*,21µM*,.,.
CC(=O)Nc1cc[n+](CC(=O)c2ccc(Cl)cc2)cc1,-5%,-15%,8%,-11%,-11%,2%
COc1cccc(CN(C)CCCn2cnc3c(SC)ncnc32)c1,-3%,.,-15%,-2%,.,.
O=C(O)CCCCN1C(=O)/C(=C\c2ccc(OCc3ccccc3)c(OCc3ccccc3)c2)SC1=S,?,8%,-91%,?,?,-14%
CC(C)NC(=O)C(c1ccc(F)cc1)N(C(=O)CCC(=O)Nc1ccccn1)c1cccc(F)c1 (stereo unspecified),-14%,4%,?,-12%,3%,6%
O=C1c2ccccc2-c2c1c1ccccc1c(=O)n2-c1ccccc1,-1%,-5%,12µM*,12µM*,.,.
COc1cc(OC)c(NC(=O)NC(C)c2c(-n3cccc3)sc(C)c2C)cc1Cl (stereo unspecified),.,-16%,-25%,-20%,-14%,8%
Cc1ccc(S(=O)(=O)c2nc(-c3ccco3)oc2SCc2ccccc2Cl)cc1,.,7%,?,?,-4%,0%
COc1cc(C2OC(=O)C3C(c4ccc(OC(C)=O)c(OC)c4)OC(=O)C23)ccc1OC(C)=O (stereo unspecified),0%,-4%,13%,-2%,.,.
COc1ccc(NC(=O)CCc2nnc3ccc(N4CCC(C)CC4)nn23)cc1,2%,-1%,?,?,1%,5%
Cc1ccc(/C=N\NC(=O)COc2ccc(C)cc2[N+](=O)[O-])cc1,-10%,1%,?,?,-7%,6%
Cc1cc(C(=O)CN2C(=O)NC(CCS(C)(=O)=O)C2=O)c(C)n1C1CC1 (stereo unspecified),-1%,12%,18µM*,5.8µM*,-3%,2%
SMILES,PLK1 PBD inh,VDR inh,DT40 TDP1 CPT,DT40 TDP1 no CPT,KAT2A inh,TDP1 block
Cc1ccc(-c2csc(NCCn3c(-c4ccncc4)nc4cc(C(F)(F)F)ccc43)n2)cc1,-16%,-27%,29µM*,?,-13%,2%
Cc1ccc(N/N=C(\C#N)C(N)=S)cc1C,-19%,?,10µM*,18µM*,-21%,5%
Cc1cccc(N=C2NC(=O)/C(=C/C=C/c3ccco3)S2)c1C,15µM*,?,?,16µM*,-9%,-2%
CCCCN(CC)C(=O)CSc1nc2n[nH]c(C)c2c(=N)n1-c1cccc(OC)c1,.,-4%,23µM*,9.2µM*,-10%,5%
O=C(CCN1C(=O)c2ccccc2Sc2ncccc21)Nc1ccc(F)cc1,.,-7%,16µM*,?,-8%,0%
O=C(CC1N=C2c3ccccc3N=C(SCc3cccc(F)c3)N2C1=O)NC1CCCCC1 (stereo unspecified),.,16%,?,?,-8%,-4%
Cc1ccc(-n2nnnc2SCC(=O)NC(C(=O)O)(c2ccccc2)c2ccccc2)cc1C,-17%,-17%,5%,-11%,-4%,-3%
Cc1nc2c(-c3ccc(F)cc3)c(C)[nH]n2c(=O)c1Cl,-17%,17%,?,?,2%,.
CC(C)CCCN1C(Nc2ccccc2)=NC[C@@H]1Cc1ccccc1,-1%,-12%,?,16µM*,-3%,.
CC(C)c1nnc(SCC(=O)NCCC2=CCCCC2)n1N,11µM*,89µM*,-2%,-16%,4%,0%
COC(=O)n1c(SC)nc2ccccc21,27µM*,-6%,?,-28%,-17%,4%
COc1cccc(N2CCN(c3nc4ccc(C(=O)c5ccccc5)cc4n4c(C)nnc34)CC2)c1,.,-6%,?,16µM*,-6%,11%
COC(=O)c1ccc(COc2ccc(/C=N/NC(N)=S)cc2)o1,?,-3%,?,?,-2%,5%
O=C1NC[C@H](Cc2ccccc2)N(C[C@H]2CCCN2C[C@H](Cc2ccccc2)N2C[C@H](Cc3ccc(O)cc3)N(CCc3ccccc3)C(=O)C2=O)C1=O,-4%,-12%,?,?,.,.
CCOc1ccc(NC(=O)CCC(=O)NNC(=O)COc2ccccc2C)cc1,-18%,-7%,14%,-2%,-8%,-5%
CCN(CC)S(=O)(=O)c1ccc(C(=O)NCC(=O)NCc2ccc3c(c2)OCO3)cc1,7%,.,-1%,-23%,.,.
CCc1ccc(CN/C=C/C(=O)c2ccc(Br)cc2)cc1,24µM*,-12%,-16%,-28%,-1%,-4%
O=C(COC(=O)C1CCC1)NCc1ccc(Cl)cc1Cl,-4%,4%,7%,-8%,4%,.
CCCNc1nc(-c2ccccc2)c(C(=O)OCC)cc1C#N,-3%,-17%,2.9µM*,2.9µM*,1%,.

# Bioassay records (PubChem BioAssay)
